SMILES strings stand for the structures. Results filed as inconclusive are left out. Where a call stands in place of a potency, no number is given. Calls of active or inactive are those of the source. Calls come from the whole dose curve; as a rule, active = well fitted inhibition curve with a large enough effect; inconclusive = small, poorly fitted or top-dose-only effect; inactive = flat fitted curve, though single readings scatter.

Potency data for 36 compounds are collected here from PubChem BioAssay (NCATS).
Potency is the fitted concentration of half-maximal effect.

Voltage-gated inwardly rectifying potassium channel KCNH2 (Homo sapiens), sequence (Q12809 whole entry, looked up): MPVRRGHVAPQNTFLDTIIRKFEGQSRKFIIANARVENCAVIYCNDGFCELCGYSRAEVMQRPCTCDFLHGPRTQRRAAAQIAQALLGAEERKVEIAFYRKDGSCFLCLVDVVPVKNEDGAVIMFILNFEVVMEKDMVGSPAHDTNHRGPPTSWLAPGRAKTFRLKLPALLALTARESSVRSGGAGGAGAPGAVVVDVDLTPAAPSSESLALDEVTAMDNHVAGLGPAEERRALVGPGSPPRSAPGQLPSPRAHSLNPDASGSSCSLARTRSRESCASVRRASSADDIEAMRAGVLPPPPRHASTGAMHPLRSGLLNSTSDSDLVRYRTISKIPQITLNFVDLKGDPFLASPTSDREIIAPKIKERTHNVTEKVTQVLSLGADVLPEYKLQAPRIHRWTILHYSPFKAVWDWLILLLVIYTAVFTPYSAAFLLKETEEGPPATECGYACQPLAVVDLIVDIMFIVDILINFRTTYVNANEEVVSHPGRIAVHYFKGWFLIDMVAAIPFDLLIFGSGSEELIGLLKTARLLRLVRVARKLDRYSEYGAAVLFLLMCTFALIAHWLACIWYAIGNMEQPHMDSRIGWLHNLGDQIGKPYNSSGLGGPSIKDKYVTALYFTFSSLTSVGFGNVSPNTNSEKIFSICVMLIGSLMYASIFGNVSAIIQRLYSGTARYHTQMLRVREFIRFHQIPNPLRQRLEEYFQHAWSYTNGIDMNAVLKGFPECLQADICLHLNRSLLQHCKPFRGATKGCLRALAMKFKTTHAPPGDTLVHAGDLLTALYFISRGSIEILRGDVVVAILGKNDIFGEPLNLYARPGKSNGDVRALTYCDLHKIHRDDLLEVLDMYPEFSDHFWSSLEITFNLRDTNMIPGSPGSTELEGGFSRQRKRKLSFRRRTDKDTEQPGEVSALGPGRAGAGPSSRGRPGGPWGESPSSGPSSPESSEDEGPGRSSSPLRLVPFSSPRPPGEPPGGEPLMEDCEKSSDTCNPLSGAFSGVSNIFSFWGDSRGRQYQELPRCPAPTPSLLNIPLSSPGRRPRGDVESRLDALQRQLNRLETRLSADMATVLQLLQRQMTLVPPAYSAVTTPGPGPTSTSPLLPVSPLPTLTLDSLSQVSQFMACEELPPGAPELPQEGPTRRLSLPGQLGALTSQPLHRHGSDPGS

This test concerns the target Voltage-gated inwardly rectifying potassium channel KCNH2 (Homo sapiens) (UniProt Q12809). As to the kind of experiment: qHTS Assay for Small Molecule Inhibitors of the Human hERG Channel Activity (AID 588834).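 Note: lower thallium flux fluorescence means stronger hERG block; nearly all actives have a fitted effect of over 50% in size.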 As to conditions: U2OS BacMam hERG, FluxOR thallium flux fluorescence; series mostly up to 46.1 µM. In a few lines:
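hERG block measured as reduced thallium-dye (FluxOR) fluorescence after stimulation buffer addition, read over 2 min. Cells were hERG-BacMam-transduced U2OS exposed to compound ~10 min […]; concentration-response fitted with Hill equation for AC50.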
In the case of `COC(=O)[C@H]1[C@H]2C[C@@H]3c4[nH]c5cc(OC)ccc5c4CCN3C[C@H]2C[C@@H](OC(=O)/C=C/c2cc(OC)c(OC)c(OC)c2)[C@@H]1OC`, the Potency was 7940 nM (active).
The result for `CCCCCCCCCCCCCCCCCCNC(=O)OCC(COP(=O)([O-])OCC[n+]1ccsc1)OC` (stereo unspecified) reads “inactive”.
`Brc1c(Br)c(Br)c2n[nH]nc2c1Br`: the Potency entry was “inactive”.
As to `O=C(/C=C/c1ccc(O)c(O)c1)OCCc1ccccc1`, the Potency result was “inactive”.
As to `CCCCC/C=C\CC(O)/C=C/c1cccc(CC(O)CCCCO)n1` (stereo unspecified), the Potency entry was “inactive”.
As for `CC12C(=O)OC(=O)C1(C)C1CCC2O1` (stereo unspecified), the Potency entry was “inactive”.
The result for `NC(CCCP(=O)(O)O)C(=O)O` (stereo unspecified) reads “inactive”; that for `CC1CN(S(=O)(=O)c2cccc3cnccc23)CCN1` (stereo unspecified), “inactive”; that for `CC(=O)[C@]1(O)Cc2c(O)c3c(c(O)c2[C@@H](O[C@H]2C[C@H](N)[C@H](O)[C@H](C)O2)C1)C(=O)c1c(O)cccc1C3=O`, “inactive”.
Take `Ic1ccc(N2CCN(Cc3c[nH]c4ncccc34)CC2)cc1`: the Potency is 1120 nM (active).
The result for `Cc1nc2ccccc2n1Cc1ccc(Cl)cc1` reads “inactive”; that for `OC[C@H]1O[C@@H](n2cnc3c(NC4CCCCC4)ncnc32)[C@H](O)[C@@H]1O`, “inactive”; that for `CCOc1ccc2nc(S(N)(=O)=O)sc2c1`, “inactive”.
For `Oc1c(Br)cc(Br)c2cccnc12` the value was “inactive”; for `COc1cc(OC)c(/C=C2/C(=O)Nc3ccccc32)c(OC)c1`, “inactive”; for `O=C(O)CNC(=O)C(CS)Cc1ccccc1` (stereo unspecified), “inactive”.
For `COc1cc2nc(N3CCN(C(=O)OCc4ccccc4)C(C(=O)NC(C)(C)C)C3)nc(N)c2cc1OC` (stereo unspecified) the value was “inactive”; for `Fc1cccc(/C=N/N=C/c2cccc(F)c2)c1`, “inactive”.
Regarding `O=C(O)CC1CCCc2ccccc2C1O` (stereo unspecified), the Potency result is “inactive”.
For `O=C1O/C(=C/Br)CCC1c1cccc2ccccc12` (stereo unspecified) the value was 5620 nM (active); for `Fc1ccc(C(OCCCc2cnc[nH]2)c2ccc(F)cc2)cc1`, 1410 nM (active); for `O=C(O)c1cc(=O)c2ccccc2[nH]1`, “inactive”.
With `Nc1ccc(C(=O)O)c(O)c1`, the Potency entry was “inactive”.
The result for `Cc1ccc(C(=O)O[C@H](C(=O)O)[C@@H](OC(=O)c2ccc(C)cc2)C(=O)O)cc1` (tested in a mixture with another compound) reads “inactive”.
The result for `Cc1c(C(=O)O)c(O)cc2c1C(=O)c1c(O)c([C@@H]3O[C@H](CO)[C@@H](O)[C@H](O)[C@H]3O)c(O)c(O)c1C2=O` reads “inactive”; that for `O=c1[nH]c2cc(C(F)(F)F)ccc2n1-c1cc(C(F)(F)F)ccc1O`, “inactive”.
For `c1ccc(-c2ccccn2)nc1` the value was “inactive”; for `CC(C(=O)O)c1ccc(C(=O)c2cccs2)cc1` (stereo unspecified), “inactive”; for `Cc1onc(-c2c(F)cccc2Cl)c1C(=O)N[C@@H]1C(=O)N2[C@@H]1SC(C)(C)[C@@H]2C(=O)O`, “inactive”.
Regarding `CCCCCCCCCCCCCCCCCC(=O)OC(CC(=O)O)C[N+](C)(C)C` (stereo unspecified), the Potency result is “inactive”.
As to `N=c1ccn2c(n1)O[C@H]1[C@H](O)[C@@H](CO)O[C@H]12`, the Potency result was “inactive”.
The result for `O=C(O)Cc1ccc(-c2ccccc2)cc1` reads “inactive”; that for `CC(C)Cc1ccc([C@H](C)C(=O)O)cc1`, “inactive”.
The result for `C[C@@H](CN1CCC(Cc2ccccc2)CC1)[C@@H](O)c1ccc(O)cc1` reads 631 nM (active).
The result for `OCC1O[C@H](O)C(Cl)C(O)C1O` (stereo partly specified) reads “inactive”; that for `O=C(Nc1ccc(C(=O)O)c(O)c1)c1ccccc1`, “inactive”.
